# The entries come from a sample that favours hits as a whole.
# Dicer processing – blocks human Dicer maturation of pre-miR-21; cat-ELCCA pre-miR-21 Dicer processing, chemiluminescence; stronger effect = higher value; Q9UPY3; z-score at 25 µM; actives 6% (n = 47,000); in the data active = z-score above about 3, passing the limit was not always enough;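 note: plate controls were vehicle for no effect and no enzyme for full effect; higher signal means more uncleaved substrate so more Dicer inhibition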
# * hit, by the source's call.
SMILES,Dicer processing
Cc1cc(=O)[nH]c(SCC(N)=O)n1,4.59*
COC(=O)C1C2C=CC3(CN(Cc4ccccc4)C(=O)C13)O2 (stereo unspecified),1.66
Cn1c(=O)c2c(nc(Cl)n2Cc2ccc(F)cc2)n(C)c1=O,3.12*
C=C(C)CC1C(=O)N(S(=O)(=O)c2ccccc2Cl)N=C1C (stereo unspecified),1.32
CCc1ccc(CNc2nc3ccccc3n2CCN(CC)CC)cc1,3.27*
O=S(=O)(NCCc1ccccn1)c1cc(S(=O)(=O)c2ccccc2)cs1,-1.58
CCOc1ccc2[nH]ccc(=O)c2c1,-0.04
Cc1cccc(Cl)c1NC(=S)NCc1ccc(C#N)cc1,0.95
CC(c1ccccc1)N1CNc2c(c(=O)n(C)c(=O)n2C)C1 (stereo unspecified),0.51
CCCCCCNC(=O)NCCC(=O)O,-1.2
CCNC(=O)Nc1nc2ccccc2s1,4.41*
CCOC(=O)Nc1nc2ccc(C)cc2s1,0.79
CCOC(=O)c1nnn(-c2nonc2N)c1CN(C)c1ccccc1,-0.22
CS(=O)(=NC(=S)NC(=O)Oc1ccccc1)c1ccccc1 (stereo unspecified),1.71
CN(C)/C=C1\CSc2ccc(Cl)cc2C1=O,-0.06
COc1ccc(C2(CNS(=O)(=O)c3ccccc3)CCCC2)cc1OC,5.94*
CC(C)(C)c1ccc(N2C(=N)SCC2=O)cc1,0.2
CCOCCOC(=O)C1=C(C)NC2=C(C(=O)CC(c3ccc(Cl)cc3)C2)C1c1ccc(F)cc1 (stereo unspecified),4.2*
CCCOc1ccc(C2c3c(oc4ccccc4c3=O)C(=O)N2c2nnc(C)s2)cc1 (stereo unspecified),-0.01
Cc1coc(C)c1C(=O)CC1(O)C(=O)N(CCc2ccccc2)c2ccc(Br)cc21 (stereo unspecified),-0.43
COc1ccc(S(=O)(=O)N(C(=O)C(C)C)c2ccc3oc(=O)sc3c2)cc1,0.09
COc1cccc2c1OC(C(C)C)N1N=C(c3ccccc3O)CC21 (stereo unspecified),0.12
CCOc1ccc(OCCSc2nc(C)cc(=O)[nH]2)cc1,0.06
Cc1ccc2c(c1)c(C)c(C)n2CC(O)CN1CCCCC1C (stereo unspecified),3.64*
CC(C)(C)NC(=S)Nc1ccccc1C(F)(F)F,-0.62
SMILES,Dicer processing
COC(=O)C(Cc1ccc(F)cc1)(Cc1ccc(F)cc1)C(C)=O,-0.71
O=C(O)/C=C/c1ccc(O)c(O)c1,0.75
CC(C)(C)c1ccc(N2C(=O)CC(C/C=C/c3ccccc3)C2=O)cc1 (stereo unspecified),4.65*
COC(=O)C1=C(C)Nc2nc3ccccc3n2C1c1ccc(C(C)C)cc1 (stereo unspecified),0.32
Cc1cc2n(n1)C(c1ccc(N3CCCC3)cc1)Nc1c(C)cccc1-2 (stereo unspecified),8.81
CCOc1ccc(S(=O)(=O)Nc2cnc3ccccc3c2)cc1,-2.77
Cc1onc(-c2ccccc2)c1C(=O)On1c(-c2ccccc2)nc2ccccc2c1=O,-0.31
O=C(Nc1c(C(=O)c2ccc(Br)cc2)oc2ccccc12)c1ccco1,-1
CC1(C)CC(CCN)(Cc2ccccc2)CCO1 (stereo unspecified),0.44
CC1CCN(c2oc(-c3cccs3)nc2S(=O)(=O)c2ccccc2)CC1,0.05
Cc1cc(C)nc(-n2[nH]c3nccc(-c4ccc5c(c4)OCO5)c3c2=O)n1,-1
CCOC(=O)c1cnc(C(F)(F)F)nc1Sc1n[nH]c(-c2cc(Cl)cc(Cl)c2)n1,-0.46
Cc1cc(S(=O)(=O)Oc2ccc(CC#N)cc2)c(C)cc1Cl,-0.77
Cc1ccc(C2C(C(=O)c3ccc(C)o3)=C(O)C(=O)N2Cc2cccnc2)cc1 (stereo unspecified),-1.7
N#Cc1nc(COc2ccccc2Cl)oc1N1CCCC1,-0.13
O=S(=O)(Nc1cccc2ccccc12)c1cccs1,2.37
COc1cc(C2Nc3cccc4cccc(c34)N2)ccc1OCc1ccccc1,2.91
COC(=O)C1=C(C(=O)c2ccc(C)cc2)C(c2cc(OC)ccc2OC)n2nnnc2N1 (stereo unspecified),0.35
CC1=C(C(=O)OC2CCCC2)C(c2ccccc2C)C2=C(CC(C)(C)CC2=O)N1 (stereo unspecified),-0.83
C#CCSc1nnc(SCC(=O)c2sc3ccc(Cl)cc3c2C)s1,-0.53
CSC(=NC#N)S/C=C/C(=O)c1cccc(Br)c1,-2.23
CC1=C(C(=O)OC(C)C)C(c2cccc3ccccc23)C2=C(CC(C)(C)CC2=O)N1 (stereo unspecified),1.01
COc1ccc(N2C(=O)C3ON(c4ccccc4)C(c4ccco4)C3C2=O)cc1 (stereo unspecified),0.58
CC1CCN(c2nc3ccccc3nc2SCC(=O)N2CCOCC2)CC1,3.86*
COc1cccc2c1c(NC(=O)c1cnn(-c3ccc(F)cc3)c1C)nn2C,1.22
SMILES,Dicer processing
COCCCNC(=S)N/N=C/c1cccc(OC)c1O,4.24*
Cc1ccc2c(c1)-c1cc(C)nn1C(c1ccc(N(C)C)cc1)N2 (stereo unspecified),6.8*
Cn1c(=O)c(NCc2ccccc2)c2c3c(cccc31)C(=O)c1ccccc1-2,-0.5
Cc1cccc(-c2nnc(-c3ccccc3)o2)c1,2.6
COc1ccc(-c2nc3cc(OC)c(OC)cc3c(=O)o2)cc1,2.05
Clc1cccc(CN2CCN(Cc3ccco3)CC2)c1,-0.29
Cc1ccc(C(=O)CC2(O)C(=O)N(C)c3ccccc32)c(C)c1 (stereo unspecified),0.81
Nc1cc(=O)[nH]c2nnc(SCc3cccc(Oc4ccccc4)c3)n12,2.76
Cc1ccc(-c2nnc3c4ccccc4c(C)nn23)cc1S(=O)(=O)NC(C)(C)CO,1.85
C#CCOc1ccc(C2CC(=O)Nc3n[nH]c(-c4ccccc4)c32)cc1OC (stereo unspecified),3.18
CC(C)(C)C1CCc2nc(N)c3c(=O)oc4ccccc4c3c2C1 (stereo unspecified),5*
CC(C)(C)c1cc2nc(C(F)(F)F)cc(N/N=C/c3ccccc3)n2n1,0.12
NS(=O)(=O)c1ccc(-c2cc(C(F)(F)F)ccn2)s1,0.71
Nc1ccc(-c2nc3ccccc3[nH]2)cc1,-0.71
Cc1cc(C)n(NC(=S)NC2CCCCCC2)c(=O)c1C#N,-1.63
COC(=O)c1ccc(-n2nnnc2SCc2ccccn2)cc1,-1.12
O=[N+]([O-])c1c(Nc2ccccc2)ccc2nsnc12,-0.1
N#Cc1c(-c2ccc(Cl)cc2Cl)nn(-c2ccc([N+](=O)[O-])cc2)c1N,-1.12
CCOC(=O)c1c(C)nsc1N/N=C(\C#N)C(=O)c1ccc(Cl)cc1,1.57
COc1ccccc1C1C(C#N)=C2N=C(N)c3ccccc3N2C2=C1C(=O)CC(C)(C)C2 (stereo unspecified),4.95*
Cc1ccc(C)c(C(=O)CC2(O)C(=O)Nc3ccc(C)cc32)c1 (stereo unspecified),0.87
O=C(O)CCSC(CC(=O)c1ccc(Cl)cc1)c1ccccc1 (stereo unspecified),-0.31
CC1(c2csc(Nc3ccccc3Cl)n2)CCC(=O)O1 (stereo unspecified),1.57
O=C(c1nn2c(c1Cl)NC(c1cccs1)CC2C(F)(F)F)N1CCCc2ccccc21 (stereo unspecified),2.77
Cn1c(=O)c2c(nc(N3CCCCC3)n2Cc2ccc(Cl)cc2)n(C)c1=O,0.07
SMILES,Dicer processing
Brc1cc(-c2ccccc2)ccc1OCc1cn2cccnc2n1,-0.28
C#CC(O)(c1ccccc1)c1ccccc1,0.09
COc1nc(NS(=O)(=O)c2ccc(C)cc2)nc(C)c1Cl,-0.17
CC(=O)c1ccc(S(=O)(=O)NC(=O)NC2CCCCC2)cc1,2.44
O=c1c2ccccc2nc(/C=C/c2ccco2)n1Cc1ccccc1,3.01*
CCNC(=O)c1c(C)nc2ccccn12,0
COc1ccc(O)c(C2=NN3C(C2)c2cc(Br)ccc2OC3c2ccsc2)c1 (stereo unspecified),1.4

# Assay outcomes: PubChem, Center for Chemical Genomics, University of Michigan
